Assay outcomes (PubChem BioAssay)
Only some compounds are listed: those with a hit (about 0.99% of all), similar ones and a draw of the others.
RTF Ca sens act = cardiac RTF calcium sensitization | activation, % at 7.2 µM | IANBD-labeled TnC RTF fluorescence at EC20 calcium; 0% EC20 calcium, 100% full calcium | 0.24% of 340,000 active;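 active = activation above the mean over all tested compounds plus 3 SD, cut at about 30% in these data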;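 note: rise in fluorescence read as greater calcium sensitivity of cardiac thin filaments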
LANA-H2A inh = blocks KSHV LANA binding to histone H2A/H2B. Q9QR71. cell-free LANA-H2A/H2B peptide, fluorescence polarization. inhibition, % (no concentration beside the values). 0.6% of 320,000 active; in the data active = inhibition mostly above about 10%, no sharp cut-off; inactive = mostly below about 6.7%
Target sequence (Q9QR71 whole entry, looked up): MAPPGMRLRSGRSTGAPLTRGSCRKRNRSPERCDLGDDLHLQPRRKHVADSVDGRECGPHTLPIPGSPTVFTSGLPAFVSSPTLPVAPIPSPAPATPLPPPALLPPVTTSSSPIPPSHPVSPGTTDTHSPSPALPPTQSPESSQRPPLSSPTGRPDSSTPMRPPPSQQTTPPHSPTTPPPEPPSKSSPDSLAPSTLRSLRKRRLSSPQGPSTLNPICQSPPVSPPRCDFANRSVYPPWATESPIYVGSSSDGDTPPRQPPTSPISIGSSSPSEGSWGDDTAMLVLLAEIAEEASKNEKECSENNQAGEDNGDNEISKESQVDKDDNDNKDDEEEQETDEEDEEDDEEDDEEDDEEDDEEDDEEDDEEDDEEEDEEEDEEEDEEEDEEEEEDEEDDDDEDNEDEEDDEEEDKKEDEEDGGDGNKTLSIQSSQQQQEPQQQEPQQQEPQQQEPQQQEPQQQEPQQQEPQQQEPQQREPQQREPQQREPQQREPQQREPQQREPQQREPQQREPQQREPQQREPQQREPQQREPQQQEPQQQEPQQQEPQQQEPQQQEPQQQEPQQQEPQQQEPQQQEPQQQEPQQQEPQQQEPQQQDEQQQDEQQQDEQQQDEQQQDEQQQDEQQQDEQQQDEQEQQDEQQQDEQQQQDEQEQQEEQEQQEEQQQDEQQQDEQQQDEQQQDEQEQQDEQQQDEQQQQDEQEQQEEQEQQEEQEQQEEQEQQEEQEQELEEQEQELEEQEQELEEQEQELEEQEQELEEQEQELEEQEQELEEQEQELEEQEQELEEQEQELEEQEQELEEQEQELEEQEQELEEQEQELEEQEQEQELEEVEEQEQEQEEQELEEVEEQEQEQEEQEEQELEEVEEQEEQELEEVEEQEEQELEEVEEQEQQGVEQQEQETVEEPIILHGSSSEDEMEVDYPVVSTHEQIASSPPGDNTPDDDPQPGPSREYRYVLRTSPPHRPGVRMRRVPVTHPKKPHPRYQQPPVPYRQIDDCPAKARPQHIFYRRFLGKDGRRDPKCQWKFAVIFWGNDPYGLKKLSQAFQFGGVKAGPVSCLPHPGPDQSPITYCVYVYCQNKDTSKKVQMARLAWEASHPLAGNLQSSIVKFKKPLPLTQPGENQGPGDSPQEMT
C-LANA FP = KSHV C-LANA DNA binding inhibition | MBP-C-LANA/FAM-LBS DNA binding, fluorescence polarization | inhibition, % at 9 µM | 0.078% of 340,000 active | AID 504423;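 active = highest replicate inhibition at or above 60% at 9 µM, even if other replicates fall short; inactive = all replicates below 60% inhibition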;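 note: 0% = neutral control wells and 100% = 4 µM acridine orange control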
Keap1 Nrf2 FP = inhibitors of human Keap1-Nrf2 protein-protein interaction; inhibition, % at 9.4 µM; Q14145; Keap1 Kelch-Nrf2 peptide fluorescence polarization, 1536-well; 0.15% of 340,000 active; in the data active = inhibition above about 12%;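 note: human Keap1 Kelch domain with fluorescein labeled Nrf2 9mer peptide probe; 0% = neutral control wells and 100% = peptide positive control; higher means more block of Keap1 binding to Nrf2 peptide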
Cardiac RTF inh = cardiac RTF calcium desensitization; 0.12% of 340,000 active; IANBD-labeled cardiac RTF, Ca2+ fluorescence; P19429+P45379; inhibition, % at 7.15 µM; AID 493244;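 active = inhibition above the mean inhibition of all tested compounds plus 3 SD, cut at about 17% in these data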;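 note: assay run at fixed EC70 calcium of 1.6 mM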
Starred values were filed as active, the others as inactive; . = not tested or not shown; + = active, no number.

SMILES	RTF Ca sens act	LANA-H2A inh	C-LANA FP	Keap1 Nrf2 FP	Cardiac RTF inh
Cc1noc(C)c1CSc1nnc2n(-c3ccccc3)c(=O)c3ccccc3n12	1	21*	-1	1	-1
CCN(CC)C(=O)c1ccc(NS(=O)(=O)c2ccccc2)cc1	-6	7	-1	-4	9
O=C1CSC(c2ccc([N+](=O)[O-])cc2)N1C1CCCCC1 (stereo unspecified)	3	6	-1	-1	0
CCOc1ccc(NC(=O)C23CC4CC(C2)CC(c2ccccc2)(C4)C3)cc1	-3	14*	2	-2	-19
O=C(CCCn1c(=S)[nH]c2cc3c(cc2c1=O)OCO3)NCc1ccccc1Cl	-3	-1	0	1	-2
O=C(CSc1nnc(-c2ccncc2)n1Cc1ccccc1)Nc1nccs1	4	4	0	-2	16
CC(=O)Nc1ccc(S(=O)(=O)NC2=C(N3CCN(Cc4ccccc4)CC3)C(=O)c3ccccc3C2=O)cc1	4	+	1	0	0
N#Cc1cc2c([nH]c1=S)CCCC2	10	3	1	-5	6
COc1ccc(N2C(=O)c3cccc4cccc(c34)C2=O)cc1	1	8	6	0	-6
O=C(CSc1nc2ccccc2n1CCc1ccccc1)N1CCOCC1	6	2	0	-3	-12
CSC1=NSC2=NC(=O)/C(=C\c3coc4ccccc4c3=O)C(=N)N12	193*	9	12	-75	-143
Cc1ccc(Cl)cc1-n1c(=O)cc(N2CCN(C(=O)c3ccco3)CC2)[nH]c1=O	-3	1	-1	-8	-28
COc1cccc(/C=C2\SC(=S)N(CC(=O)N(C)C3CCS(=O)(=O)C3)C2=O)c1 (stereo unspecified)	-5	-2	-1	-2	-9
O=C(O)C1Cc2ccccc2CN1C(=O)COc1ccc(Cl)cc1Cl (stereo unspecified)	1	4	0	2	-6
CCOC(=O)C1CCCN(c2nc3ccccc3nc2C(C#N)C(=O)OCCOC)C1 (stereo unspecified)	3	20*	0	0	-7
CCc1noc(C)c1C(=O)NCCc1ccc(S(N)(=O)=O)cc1	-2	-3	0	-7	-6
NC(=O)CN1C(=O)C(=O)N(Cc2ccccc2)C1=O	10	-1	-2	0	1
c1cncc(CNc2c3c(nc4nnnn24)CCCC3)c1	5	18*	-1	-1	-8
Cc1ccc(NC(=O)Nc2ccc(Cl)c(Cl)c2)nc1	2	-1	-2	0	3
CCOC(=O)/C(=C\C=C1/Sc2ccccc2N1CC)C(C)=O	245*	.	-48	-129	-206
COc1cc(C)nc(-c2csc(C)n2)n1	4	20*	2	1	2
Cc1ccc(/C=C2/NC(=O)N(Cc3ccccc3F)C2=O)s1	35*	4	16	-1	-72
CCOn1c(=O)c(-c2cc3ccccc3o2)[n+]([O-])c2ccccc21	1	-1	-3	4	-5
COc1ccc(C2(C)NC(=O)N(CC(=O)NCC(=O)Nc3ccc(F)c(F)c3F)C2=O)cc1OC (stereo unspecified)	-8	-5	2	-2	-2
Cc1ccn2cc(-c3cccc(S(=O)(=O)N4CCCC4)c3)nc2c1	-2	-2	0	-2	-3
SMILES	RTF Ca sens act	LANA-H2A inh	C-LANA FP	Keap1 Nrf2 FP	Cardiac RTF inh
Cc1ccc(Oc2nc3ccccc3n3c(C)nnc23)c(C)c1	-1	3	0	3	4
COc1cc(C(=O)Nc2ccc(Cl)c(C(F)(F)F)c2)cc(OC)c1OC	33*	-4	2	-2	0
CCN(Cc1nc2cc(Cl)ccc2c(=O)[nH]1)C(=O)c1cccc(OCc2c(C)noc2C)c1	0	91*	7	-1	-10
N=C1/C(=C\c2coc3ccccc3c2=O)C(=O)N=C2SC(c3ccncc3)=NN12	92*	-23	-24	-62	-171
C=CCN=C1S/C(=C\c2ccc(N(C)C)cc2)C(=O)N1CC=C	0	16*	-1	-6	-13
CC(=O)OC(COc1cccc(C)c1)Cn1cnc2ccccc21 (stereo unspecified)	0	0	-1	-6	0
O=C(CN1C(=O)CSc2ccc(S(=O)(=O)N3CCCCC3)cc21)NCc1ccccc1	-10	56*	-2	-3	-3
